Source: the supplement of paper PMC6555819

Tests used:
Experiment in all cases: PBM binding z-score (relative to random genomic background probes); higher = stronger binding; sequences stand for … in GC…GCGATTGACAGCGTAGAATGAAGG
[1] = system: PPARg:RXRa DBDmut IVT, anti-RXR (DBD mutation: RXRa K156A/R161A, NR concentration 270 nM, RXRa partner concentration 90 nM)
How it was run: (§1)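 Random background probes are the reference for binding z-scores. These scores derive from regression-normalized fluorescence on custom Agilent 4×180K protein-binding microarrays incubated 1 h with ligand-free nuclear receptor dimers. Binding was detected with antibodies against each partner (one per run).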

[2] = system: PPARg:RXRa IVT, anti-PPARg (NR concentration 270 nM, RXRa partner concentration 90 nM)
How it was run: as §1

[3] = system: PPARg DBDmut:RXRa IVT, anti-PPARg (DBD mutation: PPARg1 K132A/R137A, NR concentration 270 nM, RXRa partner concentration 90 nM)
How it was run: as §1

[4] = system: PPARg DBDmut IVT, anti-PPARg (DBD mutation: PPARg1 K132A/R137A, NR concentration 270 nM)
How it was run: as §1

[5] = system: PPARg homodimer (NR concentration 180 nM)
How it was run: as §1

[6] = system: PXR:RXRa (NR concentration 270 nM, RXRa partner concentration 90 nM)
How it was run: as §1

[7] = system: PXR homodimer (NR concentration 270 nM)
How it was run: as §1

[8] = system: RARa:RXR (NR concentration 270 nM, RXRa partner concentration 90 nM)
How it was run: as §1

[9] = system: RARa homodimer (NR concentration 270 nM)
How it was run: as §1

[10] = system: RARb:RXRa (NR concentration 270 nM, RXRa partner concentration 90 nM)
How it was run: as §1

TCAATGAGGTTAAAGATCAGGGAACGTGGCGTCG
PBM binding z-score [1]: 2.63
PBM binding z-score [2]: 2.57
PBM binding z-score [3]: 0.383
PBM binding z-score [4]: 0.398
PBM binding z-score [5]: 0.433
PBM binding z-score [6]: 1.83
PBM binding z-score [7]: -0.0283
PBM binding z-score [8]: 3.15
PBM binding z-score [9]: 0.278
PBM binding z-score [10]: 2.04

CGTCCAAGGCCAAAGGTCAGTGAAGAGATGACGG
PBM binding z-score [1]: 0.453
PBM binding z-score [2]: 3.33
PBM binding z-score [3]: -0.0649
PBM binding z-score [4]: -1.23
PBM binding z-score [5]: 3.96
PBM binding z-score [6]: 4.26
PBM binding z-score [7]: 0.612
PBM binding z-score [8]: 5.8
PBM binding z-score [9]: 1.79
PBM binding z-score [10]: 4.58

CGAACTAGGTCGGAACAGGACAGTGAAGGATGAT
PBM binding z-score [1]: 4.12
PBM binding z-score [2]: 3.56
PBM binding z-score [3]: 0.508
PBM binding z-score [4]: -0.428
PBM binding z-score [5]: -0.2
PBM binding z-score [6]: -0.28
PBM binding z-score [7]: -0.583
PBM binding z-score [8]: 0.314
PBM binding z-score [9]: -0.0866
PBM binding z-score [10]: 0.543

ACTAGTTGGTCAGCTGAGGTCACACAGAATTCGG
PBM binding z-score [1]: 1.48
PBM binding z-score [2]: 3.02
PBM binding z-score [3]: 0.452
PBM binding z-score [4]: 0.375
PBM binding z-score [5]: 2.18
PBM binding z-score [6]: 5.36
PBM binding z-score [7]: 1.87
PBM binding z-score [8]: 4.56
PBM binding z-score [9]: 0.455
PBM binding z-score [10]: 3.72

ATCTCTAGGTACAGTTCAGTGAAAGATCGATAGA
PBM binding z-score [1]: 0.631
PBM binding z-score [2]: 0.726
PBM binding z-score [3]: 1.18
PBM binding z-score [4]: 1.5
PBM binding z-score [5]: 0.523
PBM binding z-score [6]: 0.814
PBM binding z-score [7]: 0.988
PBM binding z-score [8]: 0.458
PBM binding z-score [9]: 1.24
PBM binding z-score [10]: 0.918

TCTGCTAGGTCAACGATTGTCAGCTAATCTGCTA
PBM binding z-score [1]: 4.14
PBM binding z-score [2]: 4.13
PBM binding z-score [3]: 0.817
PBM binding z-score [4]: 0.395
PBM binding z-score [5]: 0.734
PBM binding z-score [6]: 1.19
PBM binding z-score [7]: -0.478
PBM binding z-score [8]: 1.86
PBM binding z-score [9]: -1.01
PBM binding z-score [10]: 4.03

GCGACAGGGGCATCAGCAGGTTACCATAACTTAA
PBM binding z-score [1]: 0.0717
PBM binding z-score [2]: -0.102
PBM binding z-score [3]: -1.02
PBM binding z-score [4]: -1.18
PBM binding z-score [5]: 0.4
PBM binding z-score [6]: 0.643
PBM binding z-score [7]: 0.0793
PBM binding z-score [8]: 1.08
PBM binding z-score [9]: -0.68
PBM binding z-score [10]: 1.27

CAAACTAGGTCACGAAAGATCAAAGTCGAATGAC
PBM binding z-score [1]: 8.91
PBM binding z-score [2]: 9.37
PBM binding z-score [3]: 5.61
PBM binding z-score [4]: 5.17
PBM binding z-score [5]: 2.46
PBM binding z-score [6]: 2.88
PBM binding z-score [7]: 0.236
PBM binding z-score [8]: 3.39
PBM binding z-score [9]: 1.08
PBM binding z-score [10]: 4.37

CCTACTGGGCCATCGGGTCATTGATATCAACGTT
PBM binding z-score [1]: 3.69
PBM binding z-score [2]: 5
PBM binding z-score [3]: 0.365
PBM binding z-score [4]: -0.0654
PBM binding z-score [5]: 1.81
PBM binding z-score [6]: 1.9
PBM binding z-score [7]: -0.0623
PBM binding z-score [8]: 2.47
PBM binding z-score [9]: -0.279
PBM binding z-score [10]: 1.9

CAAACTTGGTCACCGGAAGGTCAAAGTCCGCATG
PBM binding z-score [1]: 2.35
PBM binding z-score [2]: 3.45
PBM binding z-score [3]: 0.726
PBM binding z-score [4]: 1.15
PBM binding z-score [5]: 2.58
PBM binding z-score [6]: 4.26
PBM binding z-score [7]: 1.08
PBM binding z-score [8]: 4.78
PBM binding z-score [9]: 0.786
PBM binding z-score [10]: 3.77

CTTCGGAGGACAACAGGAGGTCAGAGCTGCCAGA
PBM binding z-score [1]: 0.0715
PBM binding z-score [2]: 0.767
PBM binding z-score [3]: -2.3
PBM binding z-score [4]: -1.62
PBM binding z-score [5]: 1.69
PBM binding z-score [6]: 2.41
PBM binding z-score [7]: 0.525
PBM binding z-score [8]: 2.64
PBM binding z-score [9]: 0.557
PBM binding z-score [10]: 2.98

GCGACTGGAGCATCAGCAGGTTACCATAACTTAA
PBM binding z-score [1]: 0.414
PBM binding z-score [2]: 0.0135
PBM binding z-score [3]: -1.51
PBM binding z-score [4]: -0.56
PBM binding z-score [5]: -0.607
PBM binding z-score [6]: -0.228
PBM binding z-score [7]: -0.687
PBM binding z-score [8]: 0.0402
PBM binding z-score [9]: -1.07
PBM binding z-score [10]: -0.26

CAAACTAGGTGACAGAGGTCAAAGTCCGTGCGTA
PBM binding z-score [1]: 8
PBM binding z-score [2]: 8.03
PBM binding z-score [3]: 1.36
PBM binding z-score [4]: 0.411
PBM binding z-score [5]: 2.02
PBM binding z-score [6]: 5.61
PBM binding z-score [7]: 2.31
PBM binding z-score [8]: 5.38
PBM binding z-score [9]: 1.29
PBM binding z-score [10]: 4.12

CCGAGTGGGTTATGGGGCATTCAGGCAACGGTGA
PBM binding z-score [1]: 1.23
PBM binding z-score [2]: 2.29
PBM binding z-score [3]: -0.951
PBM binding z-score [4]: -0.669
PBM binding z-score [5]: 0.384
PBM binding z-score [6]: -0.309
PBM binding z-score [7]: 0.21
PBM binding z-score [8]: 0.0956
PBM binding z-score [9]: 0.0265
PBM binding z-score [10]: 0.461

ATCTCTAGGTAAGAATCAGTTCAGTGAAGAACGC
PBM binding z-score [1]: 1.32
PBM binding z-score [2]: 0.899
PBM binding z-score [3]: 0.992
PBM binding z-score [4]: 1.06
PBM binding z-score [5]: 1.4
PBM binding z-score [6]: 1.05
PBM binding z-score [7]: 1.2
PBM binding z-score [8]: 0.793
PBM binding z-score [9]: 2.09
PBM binding z-score [10]: 0.435

TCTTGTAGATCAGCAGGTTAAGGAAGCTGGCCAA
PBM binding z-score [1]: 1.63
PBM binding z-score [2]: 0.577
PBM binding z-score [3]: -1.02
PBM binding z-score [4]: -0.0477
PBM binding z-score [5]: -0.0347
PBM binding z-score [6]: 0.121
PBM binding z-score [7]: -0.363
PBM binding z-score [8]: 0.277
PBM binding z-score [9]: -0.25
PBM binding z-score [10]: 0.316

CCTTACGGGTCACTGACAGGTTATGGCATTTGGA
PBM binding z-score [1]: 3.42
PBM binding z-score [2]: 3.8
PBM binding z-score [3]: 0.363
PBM binding z-score [4]: -0.311
PBM binding z-score [5]: 3.61
PBM binding z-score [6]: 3.77
PBM binding z-score [7]: -0.0581
PBM binding z-score [8]: 4.95
PBM binding z-score [9]: 1.29
PBM binding z-score [10]: 4.04

TCTGCTAGGTCAGCTGGTCAGCTAACGAGCTGCC
PBM binding z-score [1]: 2.65
PBM binding z-score [2]: 2.82
PBM binding z-score [3]: -0.25
PBM binding z-score [4]: -0.593
PBM binding z-score [5]: 0.0537
PBM binding z-score [6]: 0.279
PBM binding z-score [7]: -1.58
PBM binding z-score [8]: 0.872
PBM binding z-score [9]: -1.54
PBM binding z-score [10]: 3.64

GCTATTAGTTGAAAGGGCAATCGAATGATTCTCG
PBM binding z-score [1]: 0.456
PBM binding z-score [2]: 1
PBM binding z-score [3]: -0.234
PBM binding z-score [4]: 0.628
PBM binding z-score [5]: 1.15
PBM binding z-score [6]: 0.658
PBM binding z-score [7]: 0.0729
PBM binding z-score [8]: 1.25
PBM binding z-score [9]: 0.589
PBM binding z-score [10]: 1.74

ACTTACGGGTCAACGAGGTTAAAGCACGCGTATA
PBM binding z-score [1]: 3.22
PBM binding z-score [2]: 4.19
PBM binding z-score [3]: 0.985
PBM binding z-score [4]: 1.02
PBM binding z-score [5]: 2.28
PBM binding z-score [6]: 5.38
PBM binding z-score [7]: 3.33
PBM binding z-score [8]: 5.36
PBM binding z-score [9]: 0.479
PBM binding z-score [10]: 4.53

CAAACTAGGTCACGATAGGTCAAAGTCGAATGAC
PBM binding z-score [1]: 8.73
PBM binding z-score [2]: 9.21
PBM binding z-score [3]: 3.89
PBM binding z-score [4]: 2.14
PBM binding z-score [5]: 4.63
PBM binding z-score [6]: 5.42
PBM binding z-score [7]: 0.73
PBM binding z-score [8]: 5.95
PBM binding z-score [9]: 1.74
PBM binding z-score [10]: 4.88

GCTCGGAGGACAAGGTCAGAGATTTGTCCGTAGA
PBM binding z-score [1]: -0.252
PBM binding z-score [2]: 0.673
PBM binding z-score [3]: -0.517
PBM binding z-score [4]: -0.427
PBM binding z-score [5]: 0.0878
PBM binding z-score [6]: 1.24
PBM binding z-score [7]: -0.24
PBM binding z-score [8]: 1.77
PBM binding z-score [9]: -0.275
PBM binding z-score [10]: 3.48

AGTCGAAGTTCAGGACGAGGTAACGTAAAGCACG
PBM binding z-score [1]: -0.408
PBM binding z-score [2]: 0.263
PBM binding z-score [3]: -0.282
PBM binding z-score [4]: -0.353
PBM binding z-score [5]: 0.469
PBM binding z-score [6]: 1.19
PBM binding z-score [7]: 0.0866
PBM binding z-score [8]: 1.42
PBM binding z-score [9]: 0.0687
PBM binding z-score [10]: 2.41

CGAACTAGGTCAAAGGTCAAAGTCGAGCCAACCA
PBM binding z-score [1]: 8.51
PBM binding z-score [2]: 9.23
PBM binding z-score [3]: 5.13
PBM binding z-score [4]: 3.23
PBM binding z-score [5]: 6.9
PBM binding z-score [6]: 7.09
PBM binding z-score [7]: 2.03
PBM binding z-score [8]: 8.93
PBM binding z-score [9]: 3.32
PBM binding z-score [10]: 5.51

CAAACTAGGTCACAGAGGTCAAATTCCGTGCGTA
PBM binding z-score [1]: 8.77
PBM binding z-score [2]: 8.98
PBM binding z-score [3]: 8.04
PBM binding z-score [4]: 3.55
PBM binding z-score [5]: 6.47
PBM binding z-score [6]: 7.14
PBM binding z-score [7]: 12.3
PBM binding z-score [8]: 7.83
PBM binding z-score [9]: 3.22
PBM binding z-score [10]: 5.4
